aGlu spleen mod: inhibits or activates alpha-glucosidase in human spleen homogenate; P10253; human spleen homogenate, 4-MU-alpha-glucoside fluorescence; Potency, µM (doses to about 79.9 µM), for inactives: at the top dose activity change, negative = inhibition, usual class: inhibitors; hit rate 0.006% among 240,000;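 further: potency means the concentration at half of the fitted maximal effect; 0% = enzyme with vehicle and -100% = no enzyme basal signal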
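AC50 values come from Hill-equation fits of concentration-response data, normalized to no-enzyme and full-activity controls. Enzyme source: 1 ug human spleen homogenate; 1 mM fluorogenic 4-MU glucoside, pH 5.0 citrate buffer, 37 C, 40 min.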
GAA glycogen: inhibitors or activators of human alpha-glucosidase glycogen cleavage; P10253; recombinant GAA, glycogen substrate, Amplex Red glucose oxidase fluorescence; hit rate 0.38% among 300,000; Potency, µM (series often up to 76.4 µM), inactives show at the top dose activity change, negative = inhibition, most hits filed as inhibitors; AID 2100;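 further: potency means the concentration at half of the fitted maximal effect; 0% = full enzyme reaction and -100% = no-enzyme basal signal; the screen sought inhibitors and activators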
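Recombinant enzyme (4 nM final) with compounds titrated up to 77 uM and bovine liver glycogen (30 ug) in citrate pH 5.0, 0.01% Tween-20, 37 C 40 min. Released glucose detected by Amplex Red/glucose oxidase (Ex 573/Em 610); AC50 from Hill fits.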
GLA inh pH 4.5: inhibitors of human alpha-galactosidase A at pH 4.5 | P06280 | 230,000 tested, under 10 active | AID 1467 | activity change, negative = inhibition, % at 105 µM | purified enzyme, 4-MU-alpha-Gal fluorescence, pH 4.5;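 further: 0% = full activity with enzyme and -100% = basal without enzyme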
GAA inhib: alpha-glucosidase (human) inhibition; Potency, µM (doses to about 76.9 µM), without a hit: top-dose activity change, negative = inhibition, hits mostly inhibitors; purified human GAA, 4-MU-alpha-glucoside fluorescence; P10253; hit rate 0.005% among 200,000; AID 1466;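 further: potency means the concentration at half of the fitted maximal effect; plate controls were uninhibited enzyme wells for no effect and no-enzyme background for full effect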
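qHTS format, compound range up to 77 uM. Human lysosomal enzyme at 4 nM, 400 uM 4-MU glucoside substrate, pH 5.0, 20 min room temperature; fluorescence after alkaline stop gives activity normalized to controls.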
aGal spleen mod: inhibitors or activators of human alpha-galactosidase in spleen homogenate | AID 2107 | hit rate 0.008% among 240,000 | Potency, µM (top dose mostly 80 µM), without a hit: at the top dose activity change, negative = inhibition, most hits filed as inhibitors | human spleen homogenate, 4MU-alpha-Gal fluorescence, 40 min;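 further: potency means the concentration at half of the fitted maximal effect; 0% = enzyme with vehicle and -100% = no enzyme basal signal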
Target sequence (P06280 32-429 limits assumed): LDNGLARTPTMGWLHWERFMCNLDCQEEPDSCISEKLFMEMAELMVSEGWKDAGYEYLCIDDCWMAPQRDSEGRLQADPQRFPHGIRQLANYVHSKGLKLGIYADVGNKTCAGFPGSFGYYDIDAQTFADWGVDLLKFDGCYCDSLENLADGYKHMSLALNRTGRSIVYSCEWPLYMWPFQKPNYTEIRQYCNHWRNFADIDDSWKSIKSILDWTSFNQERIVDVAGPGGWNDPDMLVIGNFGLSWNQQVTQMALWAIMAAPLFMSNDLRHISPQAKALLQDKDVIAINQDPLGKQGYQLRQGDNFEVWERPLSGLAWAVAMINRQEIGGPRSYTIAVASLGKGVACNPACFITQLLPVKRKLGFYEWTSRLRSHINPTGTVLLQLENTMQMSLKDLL
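Spleen homogenate 1 ug + cpd (titration) + 4-MU-alpha-D-galactopyranoside 1 mM; 37C 40 min; 50 mM citrate/phosphate pH 5.0, 0.01% Tween-20; stop pH 10; fluorescence 365/440; AC50 via Hill.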
N370S GC: N370S glucocerebrosidase modulation, Gaucher chaperone candidate | P04062 | N370S GC spleen homogenate, 4MU-glucoside fluorescence | Potency, µM (doses to about 59.4 µM), inactives show at the top dose activity change, negative = inhibition, actives largely listed as inhibitors | hit rate 0.092% among 330,000 | AID 2101;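 further: potency means the concentration at half of the fitted maximal effect; 0% = full enzyme activity and -100% = no enzyme basal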
Starred values were filed as active, the others as inactive; [ ] = another dose, or the depositor's remark. Hits are enriched below; roughly 0.43% of the tested compounds scored in any of these assays. The call rests on the fitted dose curve; in most records, active means well fitted curve in the direction sought with a large enough effect; inconclusive means small, poorly fitted or top-dose-only effect, or another doubt; inactive means no such curve, though single readings can be large; an effect the other way counts as inactive or inconclusive.

Screening CC(=O)c1cc2cc(O)ccc2o1 returned aGlu spleen mod inconclusive, GAA glycogen -1%, GLA inh pH 4.5 inconclusive, GAA inhib inconclusive, aGal spleen mod inconclusive and N370S GC inconclusive.
Screening COc1ccc(Nc2cc(C)c3c(O)cccc3n2)cc1 returned aGlu spleen mod 4%, GAA glycogen 22µM*, GLA inh pH 4.5 0, aGal spleen mod 8% and N370S GC -18%.
`Cc1oc2c(O)c(O)ccc2c(=O)c1-c1ccc(Cl)cc1` gave GAA glycogen 7.1µM* and N370S GC -9%.
CCCc1cc(=O)oc2cc(OCC(=O)NC(Cc3c[nH]c4ccc(O)cc34)C(=O)O)c(Cl)cc12 (configuration not stated) was read as GAA glycogen 7.9µM* and N370S GC 4%.
Screening CCCc1cc(Nc2c(C)n(C)n(-c3ccccc3)c2=O)n2c(nc3ccccc32)c1C#N returned aGlu spleen mod -2%, GAA glycogen 14µM*, GLA inh pH 4.5 -18, GAA inhib inconclusive, aGal spleen mod 10% and N370S GC -7%.
Screening NNC(=O)c1cc(-c2ccccc2)sc1N returned aGlu spleen mod 1%, GAA glycogen 5µM*, GLA inh pH 4.5 3, aGal spleen mod 7% and N370S GC -7%.
CCc1cccc(C)c1Nc1c(-c2cccs2)nc2nc(C)cc(C)n12 was read as GAA glycogen -28%[76.3 µM].
O=C(Cn1cc(SCc2ccccc2F)c2ccccc21)N1CCCCC1 was read as GAA glycogen -9%[76.3 µM].
Screening CCC12CN3CC(CC)(CN(C1)C3c1cccc(OC)c1O)C2=O (configuration not stated) returned GAA glycogen 15%[76.3 µM].
O=C(Cc1ccc(F)cc1)N1CCC(c2nc3c(nnn3Cc3ccc(Cl)cc3)c(=O)[nH]2)CC1 was read as GAA glycogen 11%[76.3 µM].
`COc1ccc(-c2nc(SCC(=O)Nc3ccc4c(c3)OCO4)c(-c3ccccc3)[nH]2)cc1` gave GAA glycogen 17%[76.3 µM].
For CCC(=O)N1C2=C(c3ccccc3[C@@H]1CC(=O)Nc1ccc3ccccc3c1)[C@@H]1C(=O)N(c3ccccc3)C(=O)[C@@H]1[C@H](C)C2 the results were aGlu spleen mod 19%[17.4 µM], GLA inh pH 4.5 -21, aGal spleen mod 15%[17.5 µM] and N370S GC -5%[12.8 µM].
Screening CCc1cc(-c2n[nH]c(C)c2-c2nc3ccccc3n2C)c(O)cc1O returned aGlu spleen mod -6%, GAA glycogen inconclusive, GLA inh pH 4.5 -9, GAA inhib inconclusive, aGal spleen mod -9% and N370S GC -21%.
COc1ccc(NCc2ccc([N+](=O)[O-])s2)c(OC)c1 was read as aGlu spleen mod 3%, GAA glycogen 9.9µM*, GLA inh pH 4.5 0, GAA inhib -5%, aGal spleen mod -4% and N370S GC -12%.
For COc1ccc(C(=O)N2CCN(Cc3cc(OC)c(O)c(OC)c3)CC2)cc1OC the results were aGlu spleen mod 7%, GAA glycogen 20µM*, GLA inh pH 4.5 1, GAA inhib 3%, aGal spleen mod 6% and N370S GC 8%.
For Cc1ccc(CNc2nc3c([nH]2)c(=O)n(C)c(=O)n3C)cc1 the results were aGlu spleen mod -6%, GAA glycogen 4%, GLA inh pH 4.5 4, GAA inhib -3%, aGal spleen mod 1% and N370S GC -2%.
`Cc1ccc(C2C3=C(CC(C)(C)CC3=O)OC3=C2C(=O)CC(C)(C)C3)cc1` gave aGlu spleen mod -2%, GAA glycogen -9%, GLA inh pH 4.5 -1, GAA inhib 6%, aGal spleen mod 1% and N370S GC 0%.
For CC(C)OCCCNc1nc(-c2ccccc2)nc2ccccc12 the results were GAA glycogen -10%[76.3 µM] and N370S GC 1.8µM*.
Screening Cc1cc(C)n(-c2nc3ccccc3nc2N2CCN(c3cccc(C)c3C)CC2)n1 returned GAA glycogen -13%[76.3 µM].
Cc1cc(=O)[nH]c(N/N=C/c2c[nH]c3ccccc23)n1 was read as aGlu spleen mod 0%, GAA glycogen -26%, GLA inh pH 4.5 1, GAA inhib -19%, aGal spleen mod -1% and N370S GC -1%.
Screening N#C/C(=C\c1ccc(O)c(O)c1)S(=O)(=O)c1ccccc1 returned aGlu spleen mod -7%, GAA glycogen 7.1µM*, GLA inh pH 4.5 -22, GAA inhib -7%, aGal spleen mod 3% and N370S GC -17%.
Screening CC(CCc1ccccc1)N1CCN(C)CC1 (configuration not stated) returned GAA glycogen 0%[76.3 µM] and N370S GC -6%.
Screening CCOc1ccc(N(CC(=O)NC2CCCC2)S(=O)(=O)c2c(C)[nH]c(=O)[nH]c2=O)cc1 returned aGlu spleen mod -11%, GAA glycogen -1%, GLA inh pH 4.5 5, GAA inhib -2%, aGal spleen mod -18% and N370S GC 7.9µM*.
For CCOC(=O)c1ccc(Nc2cc(C)nc(-c3ccccc3)n2)cc1 the results were GAA glycogen -1% and N370S GC 1.4µM*.
Screening COc1ccc(N2Nc3n[nH]c(N)c3N2)cc1 returned aGlu spleen mod inconclusive, GAA glycogen 25µM*, GLA inh pH 4.5 -6, GAA inhib -11%, aGal spleen mod -7% and N370S GC -24%.
O=C(N/N=C/c1ccc2c(c1)OCO2)C1CC1 was read as N370S GC -2%.
CC(=O)c1cc2c(O)c(O)ccc2o1 was read as aGlu spleen mod -7%, GAA glycogen 31µM*, GLA inh pH 4.5 2, GAA inhib 0%, aGal spleen mod 2% and N370S GC -7%.

Bioassay records deposited in PubChem BioAssay by National Center for Advancing Translational Sciences (NCATS).
